Data taken from PubChem BioAssay AID1159580 (chemical genetic matrix, 2015).
About 2,000 (36%) of roughly 5,500 compounds were called active. Not shown: some 18% with an inconclusive outcome. Cut-off read from the data, not from the text of the source: active = normalized growth mostly below about 0.91 (no sharp cut-off); inconclusive = no clear call, values can overlap the other calls; inactive = mostly above about 0.92. The list shows a part of the results.

Test: chemical genetic growth profiling, strain panel (AID 1159580);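 note: tested at 20 µM; growth read once vehicle control cultures reached saturation at 30 °C; 1 = growth at the plate median or of vehicle wells; lower values mean less growth of the strain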
Details: S. cerevisiae deletion strains, growth OD
[1] = locus YHR030C, strain SLT2, hits give low values
[2] = locus YHR079C, strain IRE1, hits give low values
[3] = locus YJL095W, strain BCK1, hits give low values
[4] = locus YJR066W, strain TOR1, hits give low values
[5] = locus YLR113W, strain HOG1, hits give low values
[6] = locus YNL183C, strain NPR1, hits give low values
[7] = locus YOR231W, strain MKK1, hits give low values
[8] = locus YPL256C, strain CLN2, hits give low values

Measured: normalized growth

CCC(CO)NC(=O)C1C=C2c3cccc4c3c(cn4C)CC2N(C)C1 (stereo unspecified)
inactive: locus YAL013W, strain DEP1, hits give low values 0.988 | locus YAL040C, strain CLN3, hits give low values 1.08 | locus YCL061C, strain MRC1 (second series), hits give low values 0.999 | locus YDR150W, strain NUM1, hits give low values 1 | locus YDR363W, strain ESC2, hits give low values 0.972 | locus YER002W, strain NOP16, hits give low values 0.998 | locus YGR078C, strain PAC10, hits give low values 1 | locus YGR229C, strain SMI1, hits give low values 0.999 | locus YMR263W, strain SAP30, hits give low values 0.994 | locus YMR307W, strain GAS1, hits give low values 0.962 | locus YNL128W, strain TEP1, hits give low values 1.02 | locus YNL153C, strain GIM3, hits give low values 1 | locus YNL175C, strain NOP13, hits give low values 0.987 | locus YNL197C, strain WHI3, hits give low values 1.02 | locus YNL224C, strain SQS1, hits give low values 1 | locus YNL322C, strain KRE1, hits give low values 0.989 | locus YOR083W, strain WHI5 (second series), hits give low values 0.988 | locus YPL055C, strain LGE1, hits give low values 0.997 | locus YPL241C, strain CIN2, hits give low values 1

Nc1ccc(S(=O)(=O)O)cc1
inactive: [1] 0.992 | [2] 0.987 | [3] 0.998 | [4] 0.966 | [5] 0.976 | [6] 0.939 | [7] 1.01 | [8] 0.97

CC[C@]1(O)CC2CN(CCc3c([nH]c4ccccc34)[C@@](C(=O)OC)(c3cc4c(cc3OC)N(C=O)[C@H]3[C@@](O)(C(=O)OC)[C@H](OC(C)=O)[C@]5(CC)C=CCN6CC[C@]43[C@@H]65)C2)C1 (stereo partly specified)
inactive: locus YAL021C, strain ccr4, hits give low values 1 | locus YAL026C, strain drs2, hits give low values 0.984 | locus YAL030W, strain snc1, hits give low values 0.993 | locus YBL061C, strain skt5, hits give low values 1 | locus YBR009C, strain hhf1, hits give low values 0.988 | locus YBR023C, strain chs3, hits give low values 0.999 | locus YBR171W, strain sec66, hits give low values 0.978 | locus YBR231C, strain swc5, hits give low values 1.01 | locus YBR279W, strain paf1, hits give low values 0.989 | locus YCL011C, strain gbp2, hits give low values 1.01 | locus YCL016C, strain dcc1, hits give low values 1.03 | locus YCL061C, strain MRC1, hits give low values 0.971 | locus YCL069W, strain vba3, hits give low values 0.968 | locus YCR088W, strain abp1, hits give low values 0.986 | locus YDL005C, strain med2, hits give low values 0.985 | locus YDL040C, strain nat1, hits give low values 0.988 | locus YDR001C, strain nth1, hits give low values 1 | locus YDR069C, strain doa4, hits give low values 0.984 | locus YDR137W, strain rgp1, hits give low values 0.989 | locus YDR159W, strain sac3, hits give low values 0.994 | locus YDR195W, strain ref2 0.978 | locus YDR297W, strain sur2, hits give low values 0.982 | locus YDR334W, strain swr1, hits give low values 0.937 | locus YDR335W, strain msn5, hits give low values 0.977 | locus YDR392W, strain spt3, hits give low values 0.987 | locus YEL003W, strain gim4, hits give low values 0.972 | locus YEL037C, strain rad23, hits give low values 0.981 | locus YEL061C, strain CIN8 (second series), hits give low values 0.968 | locus YER015W, strain faa2, hits give low values 0.997 | locus YER016W, strain bim1, hits give low values 0.989 | locus YER111C, strain swi4, hits give low values 0.989 | locus YER155C, strain BEM2 (second series), hits give low values 0.962 | locus YFR010W, strain ubp6, hits give low values 0.94 | locus YGL167C, strain pmr1, hits give low values 0.972 | locus YGL173C, strain kem1, hits give low values 0.996 | locus YGL227W, strain vid30, hits give low values 0.985 | locus YGL240W, strain doc1, hits give low values 0.966 | locus YGL253W, strain hxk2, hits give low values 1.02 | locus YHR013C, strain ard1, hits give low values 1 | locus YHR027C, strain rpn1, hits give low values 0.992 | [1] 0.972 | [2] 0.97 | locus YHR142W, strain chs7, hits give low values 1.04 | locus YJL092W, strain hpr5, hits give low values 0.973 | locus YJL095W, strain BCK1 (second series), hits give low values 0.988 | [3] 0.958 | locus YJL115W, strain asf1, hits give low values 0.981 | locus YJL129C, strain trk1, hits give low values 1.01 | locus YJL154C, strain vps35, hits give low values 0.972 | locus YJL164C, strain tpk1, hits give low values 0.986 | locus YJL166W, strain qcr8, hits give low values 0.998 | [4] 0.939 | locus YKL160W, strain elf1, hits give low values 1.03 | locus YKR026C, strain gcn3, hits give low values 0.982 | locus YKR091W, strain srl3, hits give low values 0.999 | locus YLL001W, strain dnm1, hits give low values 1.01 | locus YLL026W, hits give low values 0.992 | locus YLL041C, strain sdh2, hits give low values 0.992 | locus YLR027C, strain aat2, hits give low values 0.991 | [5] 0.936 | locus YLR221C, strain rsa3, hits give low values 0.981 | locus YLR258W, strain gsy2, hits give low values 0.994 | locus YLR262C, strain YPT6 (second series), hits give low values 0.954 | locus YLR320W, strain mms22, hits give low values 0.985 | locus YLR342W, strain FKS1, hits give low values 0.984 | locus YLR357W, strain rsc2, hits give low values 0.92 | locus YLR370C, strain arc18, hits give low values 1.01 | locus YLR384C, strain iki3, hits give low values 1.01 | locus YML120C, strain ndi1, hits give low values 0.964 | locus YMR058W, strain fet3, hits give low values 0.982 | locus YMR125W, strain sto1, hits give low values 0.926 | locus YMR129W, hits give low values 0.994 | locus YMR205C, strain PFK2, hits give low values 1.01 | locus YMR231W, strain pep5, hits give low values 0.986 | locus YNL071W, strain lat1, hits give low values 0.973 | [6] 0.933 | locus YNL209W, strain ssb2, hits give low values 1 | locus YNL248C, strain rpa49, hits give low values 0.991 | locus YNL322C, strain KRE1 (second series), hits give low values 0.975 | locus YNR049C, strain mso1, hits give low values 0.975 | locus YOR001W, strain rrp6, hits give low values 0.945 | locus YOR070C, strain gyp1, hits give low values 0.999 | locus YOR080W, strain dia2, hits give low values 0.996 | locus YOR083W, strain WHI5, hits give low values 1.01 | locus YOR106W, strain vam3, hits give low values 0.998 | [7] 0.964 | locus YOR265W, strain rbl2, hits give low values 0.989 | locus YOR270C, strain vph1, hits give low values 1.04 | locus YOR290C, strain snf2, hits give low values 1.02 | locus YPL051W, strain arl3, hits give low values 1.01 | locus YPL078C, strain atp4, hits give low values 1.04 | locus YPL106C, strain sse1, hits give low values 0.953 | locus YPL240C, strain hsp82, hits give low values 0.952 | [8] 1.05
